# Unmarked numbers belong to inactive results. Records with an inconclusive call do not appear. Entries that show only a call come without a potency. Activity calls are given as the source filed them. Unless noted, calls come from the whole dose curve; as a rule, active = well fitted curve in the direction sought with a large enough effect in the repeat runs; inconclusive = weak or mixed curves; inactive = no such curve, though single readings can be large; an effect the other way counts as inactive or inconclusive.
# Columns and labels:
# [1] = qHTS assay to identify small molecule agonists of the estrogen receptor alpha (ER-alpha) signaling pathway in the presence of an antagonist - cell viability counter screen (AID 1259386);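 note: series mostly up to about 92 µM; cells exposed to compounds for 22 h at 37 °C before the viability read; nearly all actives have a fitted effect of over 30% in size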
# Method in brief: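 Cells are starved of estrogens for 5 days in charcoal-stripped serum, seeded for 24hr and co-treated with ICI-182,780 (10.0nM final) and test compounds. After 22hr at 37C, viability is read as CellTiter-Fluor fluorescence.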
# [2] = molecular target: Progesterone receptor (Homo sapiens) (UniProt P06401); experiment: qHTS assay to identify small molecule agonists of the progesterone receptor (PR) signaling pathway (AID 1346784; calls by dose curve; note: nearly all actives have a fitted effect of over 30% in size)
# Chain of Progesterone receptor (Homo sapiens) (P06401 whole entry, looked up): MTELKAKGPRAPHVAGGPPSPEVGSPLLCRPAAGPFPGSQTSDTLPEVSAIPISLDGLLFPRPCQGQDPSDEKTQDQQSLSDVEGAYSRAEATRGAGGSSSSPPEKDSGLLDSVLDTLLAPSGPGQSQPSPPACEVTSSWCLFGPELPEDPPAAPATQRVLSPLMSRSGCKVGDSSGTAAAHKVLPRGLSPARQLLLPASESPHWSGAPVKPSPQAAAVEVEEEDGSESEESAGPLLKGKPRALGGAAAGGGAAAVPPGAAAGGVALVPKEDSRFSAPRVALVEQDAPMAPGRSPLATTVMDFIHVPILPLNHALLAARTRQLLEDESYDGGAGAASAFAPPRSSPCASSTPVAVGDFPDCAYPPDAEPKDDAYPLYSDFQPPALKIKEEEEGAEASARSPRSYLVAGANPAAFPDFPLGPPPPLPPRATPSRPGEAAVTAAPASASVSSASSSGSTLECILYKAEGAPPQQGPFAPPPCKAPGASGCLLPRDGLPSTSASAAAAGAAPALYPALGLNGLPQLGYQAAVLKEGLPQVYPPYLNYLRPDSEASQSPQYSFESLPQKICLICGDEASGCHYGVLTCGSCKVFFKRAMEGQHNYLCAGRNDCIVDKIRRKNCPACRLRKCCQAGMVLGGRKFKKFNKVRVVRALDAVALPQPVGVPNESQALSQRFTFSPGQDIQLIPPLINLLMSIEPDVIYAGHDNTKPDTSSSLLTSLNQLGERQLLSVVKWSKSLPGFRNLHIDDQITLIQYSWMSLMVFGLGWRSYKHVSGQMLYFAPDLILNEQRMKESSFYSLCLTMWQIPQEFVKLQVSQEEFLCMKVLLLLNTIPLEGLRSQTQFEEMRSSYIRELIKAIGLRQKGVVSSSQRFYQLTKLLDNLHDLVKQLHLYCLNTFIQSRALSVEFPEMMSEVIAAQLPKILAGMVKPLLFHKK
# Method in brief: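 Seed PR-UAS-bla HEK 293T cells (2% charcoal-stripped FBS), incubate 6 hr at 37C; add compounds in DMSO, 16 hr at 37C; add LiveBLAzer B/G substrate, 2 hr RT; read fluorescence intensity.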
# [3] = molecular target: Progesterone receptor (Homo sapiens) (UniProt P06401); experiment: qHTS assay to identify small molecule antagonists of the progesterone receptor (PR) signaling pathway (AID 1346795; active = well fitted inhibition curve with a large enough effect in the signal ratio in the repeat runs, not every such curve was filed as active; the % refers to the signal ratio)
# Method in brief: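 Screening used a GripTite HEK293T line with PR-responsive UAS-beta-lactamase. Cells were challenged with compound in the presence of 1 nM R5020 final for 16 hr at 37C; B/G FRET substrate, 2 hr room temperature, fluorescence.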
# [4] = qHTS assay to identify small molecule antagonists of the progesterone receptor (PR) signaling pathway - cell viability counter screen (AID 1346798); note: series mostly up to about 92 µM; nearly all actives have a fitted effect of over 50% in size
# Method in brief: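 Measures cytotoxicity in parallel with the PR antagonist reporter read: HEK293T PR-UAS-bla cells get compound and R5020 for 16 hr, and remaining viable cells are quantified by CellTiter-Glo luminescence.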
# [5] = qHTS assay to identify small molecule agonists of the progesterone receptor (PR) signaling pathway - cell viability counter screen (AID 1346799; calls by dose curve; note: nearly all actives have a fitted effect of over 45% in size)
# Method in brief: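 Using the same plates as the PR reporter screen, HEK293T PR-UAS-bla cells received compounds for 16 hr at 37C and were then lysed with CellTiter-Glo; luminescence was read 30 min later at room temperature.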
# [6] = qHTS assay to identify small molecule antagonists of the TGF-beta/Smad signaling pathway - cell viability counter screen (AID 1346824); note: nearly all actives have a fitted effect of over 50% in size
# Method in brief: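 SBE-bla HEK 293T cells, incubated overnight, then compound plus 0.25 ng/mL TGF-beta1 (stock added) for 5 hr at 37 C. Viability was read in the same wells by CellTiter-Glo luminescence after 30 min at room temperature.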
# [7] = qHTS assay to identify small molecule agonists of the TGF-beta/Smad signaling pathway (AID 1346859; active = well fitted activation curve with a large enough effect in the signal ratio in the repeat runs, not every such curve was filed as active; the % refers to the signal ratio; note: series mostly up to about 77 µM)
# Method in brief: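 Beta-lactamase reporter activity downstream of Smad binding elements was measured in stably transfected HEK 293T cells; compounds were incubated for 5 hr, substrate for 2 hr at room temperature.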
# [8] = molecular target: Thyrotropin-releasing hormone receptor (Homo sapiens) (UniProt P34981); experiment: qHTS assay to identify small molecule antagonists of the thyrotropin-releasing hormone receptor (TRHR) signaling pathway (AID 1346877; active = well fitted inhibition curve with a large enough effect in the repeat runs, not every such curve was filed as active; note: series mostly up to about 51 µM)
# Chain of Thyrotropin-releasing hormone receptor (Homo sapiens) (P34981 whole entry, looked up): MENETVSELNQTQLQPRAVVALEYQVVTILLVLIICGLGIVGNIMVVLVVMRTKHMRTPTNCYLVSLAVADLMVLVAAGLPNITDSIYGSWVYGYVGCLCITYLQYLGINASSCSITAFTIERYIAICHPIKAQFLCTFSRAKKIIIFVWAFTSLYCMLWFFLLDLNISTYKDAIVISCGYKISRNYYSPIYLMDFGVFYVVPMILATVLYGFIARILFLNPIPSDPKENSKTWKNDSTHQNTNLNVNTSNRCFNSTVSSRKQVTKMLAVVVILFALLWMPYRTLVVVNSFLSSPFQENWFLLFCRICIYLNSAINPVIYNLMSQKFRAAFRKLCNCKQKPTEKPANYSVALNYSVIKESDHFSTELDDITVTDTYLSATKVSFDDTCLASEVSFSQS
# Method in brief: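 Cells (TRHR-HEK293) are plated and kept 18 h at 37 °C/5% CO2. A calcium-sensitive dye is added for 2 h, compound follows for 5 min at room temperature, and TRH is then given at 1 nM final.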
# [9] = molecular target: Thyrotropin-releasing hormone receptor (Homo sapiens) (UniProt P34981); experiment: qHTS assay to identify small molecule agonists of the thyrotropin-releasing hormone receptor (TRHR) signaling pathway (AID 1346891; calls by dose curve;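 note: HEK293 cells expressing TRHR with calcium dye readout; series mostly up to about 58 µM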)
# Method in brief: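 Overnight-plated (18 h, 37 °C, 5% CO2) TRHR-Hek293 cells; 2 h calcium dye at 37 °C; compound in DMSO; 3-min kinetic fluorescence read.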
# [10] = Human pregnane X receptor (PXR) small molecule agonists, qHTS cell viability counter screen (AID 1346977); note: nearly all actives have a fitted effect of over 50% in size
# Method in brief: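 After a 5hr pre-incubation, PXR-Luc HepG2 cells received compounds plus positive control in DMSO and were kept 24hr at 37C. Cell viability was quantified by fluorescence from CellTiter-Fluor added for the final hour.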
# [11] = Caspase-3/7 induction in HepG2 cells by small molecules, qHTS assay (AID 1346978); note: nearly all actives have a fitted effect of over 15% in size
# Method in brief: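 Wild-type HepG2 cells, 2,000/well, settled 5 hr at 37 C and 5% CO2, then compound-treated for 17 hr; caspase-3/7 activity read by luminescent Caspase-Glo 3/7 after 30 min at room temperature.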
# [12] = Caspase-3/7 induction in CHO-K1 cells by small molecules, qHTS cell viability counter screen (AID 1346979); note: nearly all actives have a fitted effect of over 35% in size
# Method in brief: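 Multiplexed with Caspase-Glo 3/7 in CHO-K1 cells, this counter screen added CellTiter-Fluor after 16hr of compound exposure and recorded fluorescence 1hr later.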
# [13] = Caspase-3/7 induction in CHO-K1 cells by small molecules, qHTS assay (AID 1346980); note: nearly all actives have a fitted effect of over 15% in size
# Method in brief: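 Wild-type CHO-K1 cells exposed to compounds for 17hr at 37 C, 5% CO2. Caspase-3/7 activity then measured by Caspase-Glo 3/7 luminescence after 30min at room temperature.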
# [14] = Caspase-3/7 induction in HepG2 cells by small molecules, qHTS cell viability counter screen (AID 1346981); note: series mostly up to about 92 µM; nearly all actives have a fitted effect of over 30% in size
# Method in brief: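 Steps: seed 2,000 HepG2 cells per well; incubate 5 hr at 37 C; pin-add compounds in DMSO; incubate 16 hr; add CellTiter-Fluor; after 1 hr at 37 C and 5% CO2, read fluorescence.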
# [15] = molecular target: Nuclear receptor subfamily 1 group I member 2 (Homo sapiens) (UniProt O75469); experiment: Human pregnane X receptor (PXR) small molecule agonists, qHTS assay (AID 1346982); note: nearly all actives have a fitted effect of over 35% in size; note: potency is the fitted concentration of half-maximal effect
# Chain of Nuclear receptor subfamily 1 group I member 2 (Homo sapiens) (O75469 whole entry, looked up): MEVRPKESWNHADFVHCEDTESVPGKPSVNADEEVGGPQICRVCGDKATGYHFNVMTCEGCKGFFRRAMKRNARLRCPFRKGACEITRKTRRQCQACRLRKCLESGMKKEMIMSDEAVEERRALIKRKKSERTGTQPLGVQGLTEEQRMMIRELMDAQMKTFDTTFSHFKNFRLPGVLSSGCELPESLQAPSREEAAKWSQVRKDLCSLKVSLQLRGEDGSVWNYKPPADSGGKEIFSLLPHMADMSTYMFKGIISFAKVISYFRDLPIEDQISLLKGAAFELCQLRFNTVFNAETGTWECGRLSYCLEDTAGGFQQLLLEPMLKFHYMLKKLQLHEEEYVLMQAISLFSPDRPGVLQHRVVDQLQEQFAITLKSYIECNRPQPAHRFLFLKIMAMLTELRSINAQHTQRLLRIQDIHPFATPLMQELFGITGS
# Method in brief: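 Agonist mode qHTS: PXR-Luc HepG2 cells plated 5 hr before DMSO-dissolved compounds were pinned in, cultured 24 hr at 37 C, 5% CO2; ONE-Glo luminescence readout.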
# [16] = molecular target: Acetylcholinesterase (Homo sapiens) (UniProt P22303); experiment: Acetylcholinesterase (AChE) small molecule antagonists: colormetric cell-based qHTS assay (AID 1347395; calls by dose curve; note: nearly all actives have a fitted effect of over 30% in size)
# Chain of Acetylcholinesterase (Homo sapiens) (P22303 whole entry, looked up): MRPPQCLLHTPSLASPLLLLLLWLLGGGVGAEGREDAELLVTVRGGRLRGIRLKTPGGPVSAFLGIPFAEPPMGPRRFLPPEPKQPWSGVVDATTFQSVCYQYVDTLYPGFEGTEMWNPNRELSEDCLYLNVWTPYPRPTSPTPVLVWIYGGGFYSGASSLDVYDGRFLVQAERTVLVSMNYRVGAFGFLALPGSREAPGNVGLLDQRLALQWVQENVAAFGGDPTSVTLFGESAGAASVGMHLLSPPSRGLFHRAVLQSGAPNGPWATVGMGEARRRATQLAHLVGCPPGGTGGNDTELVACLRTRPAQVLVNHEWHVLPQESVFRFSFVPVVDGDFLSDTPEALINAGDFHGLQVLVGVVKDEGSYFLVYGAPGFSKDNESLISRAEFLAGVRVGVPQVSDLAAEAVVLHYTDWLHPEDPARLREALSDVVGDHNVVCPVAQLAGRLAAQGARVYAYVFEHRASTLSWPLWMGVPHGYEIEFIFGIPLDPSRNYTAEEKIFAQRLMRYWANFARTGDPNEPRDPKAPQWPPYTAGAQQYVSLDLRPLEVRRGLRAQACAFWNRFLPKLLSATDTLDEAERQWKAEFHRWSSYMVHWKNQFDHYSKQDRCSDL
# Method in brief: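 In this cell-based qHTS, attached SH-SY5Y cells were treated with test chemicals for 30 min, after which acetylthiocholine hydrolysis was followed by DTNB colour development over 90 min at 37 C.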
# [17] = qHTS assay to identify small molecule agonists of the TGF-beta/Smad signaling pathway - cell viability counter screen (AID 1346829); note: top concentration of the series differs between compounds; nearly all actives have a fitted effect of over 45% in size
# Method in brief: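 In parallel with the Smad reporter read, viability of HEK 293T cells stably carrying SBE-bla is quantified by ATP luminescence following 5 hr compound treatment.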
# [18] = molecular target: Nuclear receptor subfamily 1 group I member 2 (Rattus norvegicus) (UniProt Q9R1A7); experiment: Rat pregnane X receptor (rPXR) activation by small molecules, qHTS assay (AID 1346983); conditions: rPXR luciferase reporter cells, One-Glo luminescence, 24 h; active compounds read high; note: nearly all actives have a fitted effect of over 20% in size
# Chain of Nuclear receptor subfamily 1 group I member 2 (Rattus norvegicus) (Q9R1A7 whole entry, looked up): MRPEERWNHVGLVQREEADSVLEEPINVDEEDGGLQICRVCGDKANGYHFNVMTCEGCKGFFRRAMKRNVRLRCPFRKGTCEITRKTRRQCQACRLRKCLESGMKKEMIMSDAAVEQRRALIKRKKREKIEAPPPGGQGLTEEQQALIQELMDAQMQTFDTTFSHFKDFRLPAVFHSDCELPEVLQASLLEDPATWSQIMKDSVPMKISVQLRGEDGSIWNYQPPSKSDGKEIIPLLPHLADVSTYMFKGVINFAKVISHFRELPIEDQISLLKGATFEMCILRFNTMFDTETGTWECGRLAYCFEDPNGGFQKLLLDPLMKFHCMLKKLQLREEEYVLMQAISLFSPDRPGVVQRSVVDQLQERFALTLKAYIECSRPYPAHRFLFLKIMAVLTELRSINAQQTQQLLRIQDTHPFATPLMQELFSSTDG
# Method in brief: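 Cell-based rPXR activation assay: rPXR cells, 2,000 per well, rested 5hr at 37 C, then exposed to compounds in DMSO for 24 hr at 37 C. Luciferase activity read by One-Glo luminescence after 30 min at room temperature.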
# [19] = molecular target: Nuclear receptor subfamily 1 group I member 2 (Homo sapiens) (UniProt O75469); experiment: CYP3A4 induction through human pregnane X receptor (PXR) by small molecules, qHTS assay (AID 1346984); note: nearly all actives have a fitted effect of over 40% in size
# Method in brief: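 Steps: seed DPX-2 cells, 5 hr at 37C; pin-transfer compounds; 24 hr at 37C; add Luciferin-IPA (3uM final), 3 hr at 37C; add One-Glo, 30 min RT; read luminescence.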
# [20] = molecular target: Nuclear receptor subfamily 1 group I member 2 (Homo sapiens) (UniProt O75469); experiment: Human pregnane X receptor (PXR) activation by small molecules, qHTS assay (AID 1346985); note: nearly all actives have a fitted effect of over 40% in size
# Method in brief: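 DPX-2 cells (HepG2 co-transfected with a PXR response element and a CYP3A4-promoter luciferase construct) were seeded at 2,000 per well, rested 5 hr at 37C, then exposed to DMSO-dissolved compounds for 24 hr. Activation was read as luciferase luminescence.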
Structure (SMILES),Potency [1],Potency [2],Potency [3],Potency [4],Potency [5],Potency [6],outcome [7],Potency [8],outcome [9],Potency [10],Potency [11],Potency [12],Potency [13],Potency [14],Potency [15],Potency [16],Potency [17],max activation [18],outcome [19],Potency [20]
Cc1ccc2c(C)cccc2c1,inactive,inactive,inactive,inactive,inactive,inactive,inactive,inactive,inactive,inactive,inactive,inactive,inactive,inactive,inactive,inactive,,,,
O=C(Cc1ccccc1)c1ccccc1,inactive,inactive,inactive,inactive,inactive,,inactive,inactive,inactive,inactive,inactive,inactive,inactive,inactive,61.1 µM (active),inactive,inactive,,,
CN[C@@H](C)[C@H](O)c1ccccc1,inactive,inactive,inactive,inactive,inactive,inactive,inactive,inactive,inactive,,inactive,inactive,inactive,,inactive,inactive,,-0.788%,inactive,inactive
CCCCCCCCCCCCCCCl,inactive,inactive,inactive,inactive,inactive,inactive,inactive,inactive,inactive,inactive,inactive,inactive,inactive,inactive,61.4 µM (active),inactive,,,,
O=C1CC[C@@]2(O)[C@H]3Cc4ccc(O)c5c4[C@@]2(CCN3CC2CC2)[C@H]1O5,inactive,inactive,inactive,inactive,inactive,,inactive,inactive,inactive,inactive,inactive,inactive,inactive,inactive,,inactive,,-2.95%,,
O=[N+]([O-])c1cc(Cl)c(Cl)cc1Cl,inactive,inactive,inactive,inactive,inactive,inactive,inactive,,,inactive,inactive,inactive,inactive,inactive,inactive,inactive,inactive,,,
CN1CC[C@]23c4c5ccc(O)c4O[C@H]2[C@@H](O)C=C[C@H]3[C@H]1C5,inactive,inactive,inactive,inactive,inactive,inactive,inactive,inactive,inactive,inactive,inactive,inactive,inactive,inactive,inactive,,,,,
C[C@H]1O[C@H](OC2[C@@H](O)[C@@H](O)C(O)[C@H](O)[C@H]2O)[C@@H](N)C[C@@H]1N=C(N)C(=O)O (stereo partly specified),inactive,inactive,inactive,inactive,inactive,inactive,inactive,inactive,inactive,inactive,inactive,inactive,inactive,inactive,inactive,inactive,,,,
OCC1CO1 (stereo unspecified),inactive,inactive,inactive,inactive,inactive,inactive,inactive,,,inactive,inactive,inactive,inactive,inactive,inactive,inactive,inactive,,,
CC(C)(C#N)C(C)(C)C#N,inactive,inactive,inactive,inactive,inactive,inactive,inactive,,,inactive,inactive,,inactive,,inactive,inactive,,,,
Oc1cccc(Cl)c1,inactive,inactive,inactive,inactive,inactive,,inactive,inactive,inactive,,inactive,inactive,inactive,,,inactive,inactive,,,
CCCCC(CC)CO[N+](=O)[O-] (stereo unspecified),inactive,inactive,inactive,inactive,inactive,inactive,inactive,inactive,inactive,,inactive,inactive,inactive,inactive,inactive,inactive,,,,
Cc1cccc(C)c1NC1=NCCCS1,inactive,inactive,inactive,inactive,inactive,inactive,,inactive,inactive,inactive,inactive,inactive,inactive,inactive,inactive,inactive,inactive,,,
CCCCCBr,inactive,inactive,inactive,inactive,inactive,inactive,inactive,inactive,inactive,,inactive,inactive,inactive,,inactive,inactive,,,,
